Hit rate of the full screen: of about 1,300 compounds, about 1,000 (77%) were called active. Not shown: some 7% with an inconclusive outcome. The call rests on the fitted dose curve; in most records, active means well fitted inhibition curve with a large enough effect; inconclusive means small, poorly fitted or top-dose-only effect; inactive means no such curve, though single readings can be large or run the other way. The set was probably picked from earlier hits. The list shows a part of the results.
Experiment: qHTS of small molecules that selectively kill Giardia lamblia: Hit Validation.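 Further: viability measured as ATP content by luminescence so killing lowers signal; nearly all actives have a fitted effect of over 65% in size.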
Conditions: Giardia lamblia trophozoite viability, dose-response; series mostly up to 38.3 µM
In short: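 ATP-content bioluminescence gauges trophozoite survival. Cells (100/well) receive compound and incubate anaerobically for 48 hrs at 37 deg C; detection reagent follows for 15-30 min at room temperature.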
Potency means the concentration at half of the fitted maximal effect.

| SMILES | Potency |
| --- | --- |
| Cc1ccc(CNC(=O)c2ccc([N+](=O)[O-])o2)cc1 | 1830 nM (active) |
| CC(NC(=O)c1ccc([N+](=O)[O-])o1)C12CC3CC(CC(C3)C1)C2 (stereo not drawn) | 918 nM (active) |
| CC(=O)Nc1ccc(NC(=O)c2c([N+](=O)[O-])cnn2C)cc1 | 1300 nM (active) |
| O=C(COc1cccnc1[N+](=O)[O-])c1c[nH]c2ccccc12 | 5160 nM (active) |
| Cc1onc(-c2ccccc2)c1C(=O)Nc1ncc([N+](=O)[O-])s1 | 579 nM (active) |
| O=C(Nc1cccc2ccccc12)C12CC3CC(C1)CC(n1cnc([N+](=O)[O-])n1)(C3)C2 | 3650 nM (active) |
| CCOc1cc(C=O)ccc1OCCn1c([N+](=O)[O-])cnc1C | 650 nM (active) |
| N#Cc1ccc(-c2c(-c3ccccc3)ncc3cc(F)ccc23)cc1 | inactive |
| Cc1ccc(S(=O)(=O)N2[C@@H](c3ccccc3)C(C(=O)O)=CC[C@H]2c2cccc(Cl)c2)cc1 | 103 nM (active) |
| Cc1cccc(NC(=O)c2ccc([N+](=O)[O-])o2)c1C | 1830 nM (active) |
| COc1ccc(/C(O)=C2/C(=O)C(=O)N(CCCN3CCOCC3)C2c2ccc(N(C)C)cc2)cc1 (stereo not drawn) | inactive |
| O=C(Nc1ccc(N2CCOCC2)cc1)c1ccc([N+](=O)[O-])o1 | 579 nM (active) |
| Cc1ccc(Nc2ccc([N+](=O)[O-])nc2[N+](=O)[O-])cc1 | 3260 nM (active) |
| O=C(Nc1ccc(Br)cn1)c1ccc([N+](=O)[O-])o1 | 1630 nM (active) |
| COc1ccc(C(=O)CC(SCC(NC(C)=O)C(=O)O)c2ccc(Cl)cc2)cc1OC (stereo not drawn) | 13000 nM (active) |
| CSCCC(NS(=O)(=O)c1ccc2c(c1)OCCO2)C(=O)N(C)Cc1ccccc1F (stereo not drawn) | inactive |
| COc1ccc(-c2cc3nc[nH]c(=O)c3s2)cc1 | 4600 nM (active) |
| CCCOc1ccc(CCC(=O)N/N=C/c2ccc([N+](=O)[O-])o2)cc1 | 729 nM (active) |
| O=C(Nc1cccc(NC(=O)c2ccccc2Cl)c1)c1ccc([N+](=O)[O-])o1 | 410 nM (active) |
| N/C(=N\c1nc2ccccc2o1)NC(=O)C(Cc1ccccc1)N1C(=O)c2ccccc2C1=O (stereo not drawn) | 1830 nM (active) |
| O=C(NN1C(=O)c2ccccc2NC1c1ccc([N+](=O)[O-])o1)c1ccc([N+](=O)[O-])cc1 (stereo not drawn) | 2050 nM (active) |
| O=C(O)c1cccc(CN2C(=O)S/C(=C/c3ccccc3[N+](=O)[O-])C2=O)c1 | inactive |
| Cc1nnc(SCc2ccc([N+](=O)[O-])cc2)[nH]c1=O | 2310 nM (active) |
| COc1ccc(-n2nc([N+](=O)[O-])c(=NCCc3cccc(C)c3)n2O)cc1 | 1300 nM (active) |

| SMILES | Potency |
| --- | --- |
| Cc1ccccc1NCC(=O)N/N=C\c1ccc([N+](=O)[O-])s1 | 3260 nM (active) |
| Cn1c([N+](=O)[O-])cnc1N1CCN(c2nncs2)C1=O | 365 nM (active) |
| O=C(Cn1cnc2c(OCc3ccccc3)ncnc21)NCCCc1ccccc1 | inactive |
| O=C(c1cc(Cl)ccc1Cl)N1CCN(Cc2ccccc2)CC1 | inactive |
| Cc1ccc(N=Nc2c(O)ccc3n[nH]nc23)cc1 | 3650 nM (active) |
| CN(C)c1ccc(N=Nc2ccccc2C(=O)O)cc1 | 290 nM (active) |
| COCCn1c(C)cc(C(=O)COc2ccc(C)nc2[N+](=O)[O-])c1C | 918 nM (active) |
| Cc1ccc(OCC(=O)N(Cc2cccc(Cl)c2)C2CCS(=O)(=O)C2)cc1C (stereo not drawn) | inactive |
| Clc1ccc2oc(-c3ccccc3)cc(=NCCCN3CCOCC3)c2c1 | 818 nM (active) |
| CS(=O)(=O)N1CCN(c2ccc(NC(=O)c3ccc([N+](=O)[O-])o3)cc2)CC1 | 579 nM (active) |
| O=C1NCCN1c1ncc([N+](=O)[O-])s1 | 103 nM (active) |
| Cc1ccc(CNC(=O)CSc2ccsc2[N+](=O)[O-])cc1 | 2590 nM (active) |
| COC(=O)[C@]1(C)N[C@H](CN(C)S(=O)(=O)c2ccc(-c3ccccc3)cc2)[C@@H]2C(=O)N(Cc3ccccc3)C(=O)[C@@H]21 | inactive |
| Cc1cc2ncn(/N=C/c3ccc([N+](=O)[O-])s3)c2cc1C | 1300 nM (active) |
| Cc1ccccc1NC(=O)c1ccc([N+](=O)[O-])o1 | 1830 nM (active) |
| CC(=O)c1c(C)[nH]c(C(=O)OCC(=O)Nc2cc(Cl)ccc2[N+](=O)[O-])c1C | 2310 nM (active) |
| O=c1sc(N2CCN(c3ccc(F)cc3)CC2)nc2ccsc12 | inactive |
| Cc1cc2[nH]c3c(c[n+](C)c4ccccc34)c2cc1C | 1160 nM (active) |
| Cc1ccc(NC(C)C(=O)N/N=C/c2ccc([N+](=O)[O-])s2)cc1 (stereo not drawn) | 2900 nM (active) |
| Cc1ncc([N+](=O)[O-])n1CC(O)CCl (stereo not drawn) | 1160 nM (active) |
| CCNc1nc(NCC)nc(-n2nc(C)cc2C)n1 | inactive |
| Cc1ccc(OCC(=O)N(C)CC(=O)Nc2ccc(Cl)c(C(F)(F)F)c2)c([N+](=O)[O-])n1 | 5790 nM (active) |
| CCC(C(=O)N1CCOCC1)n1nc(C)n2c(cc3cc(C)ccc32)c1=O (stereo not drawn) | inactive |
| CC(=NN1CC(=O)NC1=O)c1ccc([N+](=O)[O-])o1 | 1450 nM (active) |

| SMILES | Potency |
| --- | --- |
| Cc1[nH]n(S(=O)(=O)c2ccccc2)c(=O)c1N=Nc1cccc(Cl)c1 | 4600 nM (active) |
| C(=C\c1nc2ccccc2s1)/c1ccc2c(c1)OCO2 | 2310 nM (active) |
| CC1(C(=O)N/N=C/c2ccc([N+](=O)[O-])o2)CC1(Br)Br (stereo not drawn) | 650 nM (active) |
| Cc1ccc(C(=O)Nc2ncc([N+](=O)[O-])s2)cc1 | 259 nM (active) |
| COc1ccc(-c2nc(CSCC(=O)NC3CCCC3)c(C)o2)cc1OC | inactive |
| CCCC[n+]1c(/C=C/c2c(OC)cc(OC)cc2OC)ccc2ccccc21 | inactive |
| O=C(Nc1ccc(-c2nc3ncccc3o2)cc1)c1ccc([N+](=O)[O-])o1 | 1300 nM (active) |
| CCCSc1nc2c(cnn2-c2ccc(C)c(C)c2)c(=O)[nH]1 | inactive |
| COc1cccc2sc(N3CCN(C(=O)c4ccc([N+](=O)[O-])o4)CC3)nc12 | 2050 nM (active) |
| COc1nn(C(C)C(=O)N2N=C(C(F)F)CC2(O)C(F)F)cc1[N+](=O)[O-] (stereo not drawn) | 460 nM (active) |
| Cc1cc([N+](=O)[O-])nn1Cc1noc(C(=O)NCc2ccc3c(c2)OCO3)n1 | inactive |
| CSCCC(NC(=O)OC(C)(C)C)C(=O)Oc1ccc2c(=O)c(-c3ccc4c(c3)OCCO4)coc2c1 (stereo not drawn) | 1030 nM (active) |
| COc1ccc(-c2cn3ccsc3n2)cc1 | 9180 nM (active) |
| O=C(CCN1C(=O)c2ccccc2C1=O)NCc1ccc(F)cc1 | inactive |
| Cc1ccc(S(=O)(=O)/N=C(/Sc2ccccc2C(=O)O)c2ccccc2)cc1 | inactive |
| CCn1c(C)cc(C(=O)COC(=O)c2ccccc2[N+](=O)[O-])c1C | 20500 nM (active) |
| O=[N+]([O-])c1nn(-c2ccc3c(c2)OCCO3)n(O)c1=NC1CCN(Cc2ccccc2)CC1 | 460 nM (active) |
| CCn1nnc(NC(=O)c2ccc(C(C)(C)C)cc2)n1 | 7290 nM (active) |
| CCN(CC)CC(=O)c1c(C)n(C)c2ccc(OC)cc12 | inactive |
| O=[N+]([O-])c1ncc(Br)cc1Nc1ccccc1 | 516 nM (active) |
| C[C@H]1CN=C(N(C)C)N1CCC1CCCC1 | inactive |
| Cc1cc(C)c(-n2[nH]nnc2=S)c(C)c1 | inactive |
| Cc1ccc(S(=O)(=O)CC(=O)Nc2ncc([N+](=O)[O-])s2)cc1 | 579 nM (active) |
| CC(=O)NC(Cc1cccc(F)c1)C(=O)NC1CCN(c2ncccc2[N+](=O)[O-])CC1 (stereo not drawn) | 2310 nM (active) |

| SMILES | Potency |
| --- | --- |
| COc1ccc(NC(=O)c2ccco2)c(NC(=O)c2ccc([N+](=O)[O-])cc2)c1 | 4100 nM (active) |
| COc1ccc(CNC(=O)CSc2ccsc2[N+](=O)[O-])cc1 | 1630 nM (active) |
| COc1ccc(CCNc2oc(COc3ccc(Br)cc3)nc2C#N)cc1OC | inactive |
| Cc1cc(C(=O)COC(=O)c2cccc(NS(C)(=O)=O)c2)c(C)n1CC1CCCO1 (stereo not drawn) | 4100 nM (active) |
| O=C(Cc1ccc2c(c1)OCO2)NN=Cc1ccc([N+](=O)[O-])o1 | 918 nM (active) |
| Cc1ccccc1Cn1nnc2c1C(=O)c1ccccc1C2=O | 2900 nM (active) |
| O=C(Cn1ccnc1[N+](=O)[O-])NCc1ccccc1 | 1300 nM (active) |
| Cn1c(=O)c(=O)n(C)c2cc([N+](=O)[O-])c(N3CCOCC3)cc21 | 4100 nM (active) |
| O=C(NCc1ccc(Cl)cc1)C1CCC(CNS(=O)(=O)c2ccccc2)CC1 (stereo not drawn) | inactive |
| O=C(CSc1ccsc1[N+](=O)[O-])N1CCN(c2ccccn2)CC1 | 579 nM (active) |
| Cn1nc(N)c2c(-c3ccccc3)c(C#N)c(N)nc21 | 4600 nM (active) |
| S=C(NCCc1ccccc1)N/N=C/c1cccs1 | 23100 nM (active) |
| Cc1ccc(CN=c2c([N+](=O)[O-])nn(-c3cccc(Cl)c3)n2O)cc1 | 18300 nM (active) |
| CCc1ccc2nc3sc(C(=O)O)cc3cc2c1 | 10300 nM (active) |
| O=C(N/N=C/c1ccc([N+](=O)[O-])o1)c1ccc2c(c1)OCO2 | 818 nM (active) |
| O=C(Nc1ccccc1C(=O)O)c1ccc(NC(=O)C2CC2)cc1 | 4100 nM (active) |
| Nc1c(Cl)cc(C2=NCCn3c2c2ccccc2[n+]3[O-])cc1Cl | 326 nM (active) |
| O=C(CSc1nnc(NC(=O)c2ccccc2)s1)NCc1ccco1 | 4600 nM (active) |
| Cc1ccc(S(=O)(=O)Nc2ccc(C(OC(=O)c3ccccc3[N+](=O)[O-])(C(F)(F)F)C(F)(F)F)cc2)cc1 | 3650 nM (active) |
| O=C(/C=C/c1ccc(O)c([N+](=O)[O-])c1)c1ccc2ccccc2c1 | 2050 nM (active) |
| COC(=O)[C@@]1(Cc2ccc(OC)cc2)[C@H]2c3cc(C(=O)N4CCCC4)n(CCn4cc([N+](=O)[O-])nc4C)c3C[C@H]2CN1C(=O)c1ccccc1 | 206 nM (active) |

From PubChem BioAssay AID588397 (National Center for Advancing Translational Sciences (NCATS), 2011)
